Assay outcomes as filed in PubChem BioAssay.
In the library only some 4.3% were active in any assay of this set; here they are far more common.
uPA generation = inhibitors of cell surface uPA generation | 330,000 compounds, 0.31% hits | Potency, µM (top dose mostly 38.3 µM), most hits filed as inhibitors | cell surface uPA generation assay, qHTS; active = well fitted inhibition curve with a large enough effect; inconclusive = small, poorly fitted or top-dose-only effect; inactive = no such curve, though single readings can be large or run the other way; tested in mouse RAW 264.7 cells; note: nearly all actives have a fitted effect of over 55% in size
MCF10A rereplic = induces DNA re-replication in MCF 10a normal breast cells | MCF 10A DNA re-replication, Hoechst nuclear intensity, 48 h | Potency, µM (doses to about 46.1 µM), usual class: activators | 350,000 compounds, 2.9% hits | AID 624296; note: nearly all actives have a fitted effect of over 50% in size
SW480 rerep = induces DNA re-replication in SW480 colon adenocarcinoma cells | 340,000 compounds, 1.8% hits | SW480 DNA re-replication, Hoechst DNA content imaging, 48 h | AID 624297 | Potency, µM (highest dose often 46.1 µM), most hits filed as activators; note: nearly all actives have a fitted effect of over 55% in size
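DNA re-replication was detected as more nuclei of elevated Hoechst intensity after 48 hr exposure to compound (23 nL pinned per well of 250 cells).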
Giardia killer = kills Giardia lamblia; 340,000 compounds, 0.15% hits; activity change, % at 7.66 µM, hits read low; AID 540267; Giardia lamblia trophozoite viability; in the data active = activity change below about -80%; inconclusive = between about -30% and that limit;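 note: parasites exposed to compound for two days anaerobically before the ATP read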
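ATP-content bioluminescence gauges trophozoite survival. Cells (100/well) receive compound and incubate anaerobically for 48 hrs at 37 deg C; detection reagent follows for 15-30 min at room temperature.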
Numbers stand for hits; - = inactive; ? = inconclusive; . = no result given; ! = a repeat was not active; [ ] = remark or other dose. Unless noted, calls come from the whole dose curve; as a rule, active = well fitted activation curve with a large enough effect; inconclusive = small, poorly fitted or top-dose-only effect; inactive = no such curve, though single readings can be large or run the other way.

SMILES	uPA generation	MCF10A rereplic	SW480 rerep	Giardia killer
O=c1c(O)c(-c2ccc(O)c(O)c2)oc2cc(O)ccc12	?	?	-	-
O=c1nc(/C=C/c2ccc(Cl)cc2Cl)cc(C(F)(F)F)[nH]1	?	6.51µM	-	-
CC1[C@H]2Cc3ccc(O)cc3[C@]1(C)CCN2CCc1ccccc1 (some centres not stated)	-	-	1.03µM	-
COc1ccc(C(=O)N/N=C/c2ccc(N(C)c3ccccc3)cc2)cc1	?	?	-	-
CC1CCC(C(C)C)C(OC(=O)c2ccccc2N)C1 (configuration not stated)	.	18.8µM	-	.
O=C(CCl)Nc1nccs1	?	?	16µM	-
O=C1NC[C@H](c2ccccc2)OC(=O)[C@H](Cc2ccc(F)cc2)C/C=C\C[C@H]1CC(=O)N(CCO)Cc1ccccc1	-	?	-	-
NP(=O)(OCCCCc1ccccc1)Oc1ccccc1Cl (configuration not stated)	-	-	-	-
Cc1cc(C(C#N)c2ccc(Cl)cc2)c(Cl)cc1NC(=O)c1cc(I)cc(I)c1O (configuration not stated)	-	?	?	-
CCCSc1ccc2nc(NC(=O)OC)[nH]c2c1	?	0.731µM	0.82µM	?
COC(=O)C1=C(c2ccccc2OCc2ccccc2)C[C@@H]2CC[C@H]1N2C(=O)NCCOc1ccc(OC)cc1	-	6.5µM	?	-
Cc1ccc(C(=O)Nc2nc3ccccc3[nH]2)cc1	-	?	?	-92
OC(COCc1ccc(Cl)cc1)CN1CC=C(c2ccccc2)CC1 (configuration not stated)	-	15µM	-	-
O=C(/C=C/c1ccc2c(c1)OCO2)c1c(O)n(CCc2ccccc2)c(=O)[nH]c1=O	-	11.6µM	?	?
CC(=O)N1CCCc2cc(S(=O)(=O)N3CCCC(C(=O)Nc4cccc(F)c4)C3)ccc21 (configuration not stated)	-	-	-	-
O=C(c1ccco1)N1CCN(C(=O)c2ccc(COc3ccc(Cl)cc3Cl)o2)CC1	-	21µM	-	-
Cc1cc(Br)ccc1S(=O)(=O)NCc1ccccc1	?	-	-	-
Cc1ccc(S(=O)(=O)Nc2cccc3c2O[C@H](CN(C)C(=O)Nc2cccc4ccccc24)[C@H](C)CN([C@H](C)CO)C3=O)cc1	?	-	-	-
CC[C@H](C)[C@@H]1NC(=O)[C@H]([C@@H](C)CC)NC(=O)[C@@H](CC(C)C)NC(=O)[C@H](Cc2ccccc2)NC(=O)[C@H](Cc2ccccc2)NC(=O)[C@@H]2CCCN2C(=O)[C@@H]2CCCN2C(=O)[C@H](C(C)C)NC(=O)[C@H](CC(C)C)NC1=O	?	20.6µM	?	-
Cc1onc(-c2ccccc2)c1C(=O)N[C@@H]1C(=O)N2[C@@H]1SC(C)(C)[C@@H]2C(=O)O	.	-	-	.
COC(=O)C1=C(c2ccccc2OCc2ccccc2)C[C@@H]2CC[C@H]1N2C(=O)NCCOc1ccccc1	?	?	-	-
CCn1nc(-c2cccs2)nc2c(=O)n(C)c(=O)nc1-2	-	0.731µM	?	-
CC(C)(C)NCC1(CO)SC(N)=NC1=O (configuration not stated)	-	21µM	?	-
O=C(Nc1nccs1)C(Cl)(Cl)Cl	-	-	-	-
CCOC(=O)C1CCCN(c2ccc([N+](=O)[O-])c3nonc23)C1 (configuration not stated)	-	-	-	-95
SMILES	uPA generation	MCF10A rereplic	SW480 rerep	Giardia killer
C/C=C(\C)C(=O)N[C@@H](c1ccccc1)[C@@H](O)C(=O)O[C@H]1C[C@@]2(O)[C@@H](OC(=O)c3ccccc3)C3[C@](C)(C(=O)[C@H](O)C(=C1C)C2(C)C)[C@@H](O)C[C@H]1OC[C@@]31OC(C)=O (some centres not stated)	0.71µM	?	8.2µM	-
Cc1nn(-c2ccccc2)c2c1P(=O)(O)/C(=C1\N(C)c3ccccc3C1(C)C)C=N2	-	11.6µM	-	-
C[C@H]1CN([C@@H](C)CO)C(=O)c2cc(NC(=O)Nc3cccc4ccccc34)ccc2O[C@@H]1CN(C)Cc1ccc(-c2ccccc2)cc1	-	-	-	-
[O]=[Cr](=[O])([OH])[O][Cr](=[O])(=[O])[OH]	.	11.9µM!	?	.
CC[N+](C)(CC)CCOC(=O)C(O)(c1ccccc1)c1ccccc1	.	-	-	.
CCN1CCN(c2cc(C)c3cc(NC(=O)c4ccc(OC)c(OC)c4)ccc3n2)CC1	7.94µM	-	?	-
O=C1NC(=O)C(=Cc2ccccc2OCCOc2ccc([N+](=O)[O-])cc2)C(=O)N1	-	18µM	?	-
CCCCCn1c(N)c(C(=O)NCc2cccs2)c2nc3ccccc3nc21	.	5.2µM	2.6µM	-
CC1C2Cc3ccc(O)cc3[C@]1(C)CCN2CCc1ccccc1 (some centres not stated)	-	-	-	-
O=P(O)(O)Oc1ccccc1P(=O)(c1ccccc1)c1ccccc1	-	-	-	-
Cc1ccc(/C=C2\C(=O)NC(=S)N(c3ccccc3F)C2=O)s1	-	5.8µM	?	-
O=C(O)CCCCC1SCC2NC(=O)NC21 (configuration not stated)	-	-	-	-
COCCN1C(=O)NC(=O)/C(=C\c2ccc(F)cc2)C1=O	-	5.17µM	-	-
CCCCn1c(N)c(C(=O)OCCOC)c2nc3ccccc3nc21	-	?	?	-
CCOC(=O)Cn1cc(C(=O)c2ccccc2F)c2ccccc21	-	-	-	-
O=C(c1ccc(CNS(=O)(=O)c2ccccc2)cc1)N1CCC2(CC1)OCCO2	-	-	-	-
C[C@H]1CC[C@@H]2[C@@H](C)[C@H]3[C@H](C[C@H]4[C@@H]5CC=C6CC(O[C@@H]7O[C@H](CO)[C@H](O)[C@H](O[C@@H]8O[C@H](CO)[C@@H](O)[C@H](O)[C@H]8O)[C@H]7O[C@H]7O[C@@H](C)[C@H](O)[C@@H](O)[C@H]7O)CC[C@]6(C)[C@H]5CC[C@]34C)N2C1 (some centres not stated)	.	-	?	.
COc1ccc(CN2C(=O)NC(=O)/C(=C\c3ccco3)C2=O)cc1	-	-	-	-
CN(C1=C(NC(=O)c2ccccc2)C(=O)c2ccccc2C1=O)C1CCS(=O)(=O)C1 (configuration not stated)	10µM	23µM	?	-
CC(C)(N)Cc1ccc(Cl)cc1	.	-	-	.
CCn1nc(/C=C/c2ccccc2)nc2c(=O)n(C)c(=O)nc1-2	-	11.2µM	?	-94.3
Cc1ccccc1NC(=NCCCN1CC1)Nc1ccccc1C	-	21µM	?	-
Nc1c(C(=O)NCCCc2ccccc2)c2nc3ccccc3nc2n1Cc1cccs1	.	?	2.9µM	-
COC(=O)C(Cc1ccc(N(CCCl)CCCl)cc1)N=Cc1ccccc1O (configuration not stated)	-	11.6µM	1.03µM	-
C=C1C(=O)O[C@@H]2C[C@@H](C)[C@@H]3C=CC(=O)[C@@]3(C)[C@@H](OC(C)=O)[C@H]12	?	1.2µM	?	-
COc1cc(/C=C/C(=O)c2c(O)n(CCc3ccccc3)c(=O)[nH]c2=O)ccc1O	-	?	?	-
c1ccc2c(c1)[IH]c1ccccc1-2	?	-	?	-98.4
CC1=C/C(=N\NC(=S)NCCc2ccccc2)CC(C)(C)C1	-	?	-	-
C[N+]12CCC(CC1)[C@@H](OC(=O)C(O)(c1ccccc1)c1ccccc1)C2	.	-	-	.
